From PubChem BioAssay AID2330 (Broad Institute, 2010)
The whole screen tested about 37,000 compounds, of which about 2,800 (7.6%) were called active. About 1% were inconclusive and are not listed. The list comes from a sample in which actives are over-represented; it also holds similar structures and randomly drawn compounds. Unmarked numbers belong to inactive results. No stated cut-off is given here; in the data, active means inhibition above about 80%; inconclusive means no clear call, values can overlap the other calls; inactive means below that.

test: NOMO-1 AML cell viability reduction, primary screen, STK33 inhibitor project, CellTiter-Glo luminescence (AID 2330); settings: NOMO-1 AML viability, 72 h, active compounds read high, concentration not given here

SMILES	inhibition
Cc1ccc(C(=O)NC(NCc2ccco2)(C(F)(F)F)C(F)(F)F)cc1	39.2%
COC(=O)c1scc(S(=O)(=O)C(C)(C)C)c1-n1cccc1	100% (active)
C[C@H]1CN([C@@H](C)CO)C(=O)Cc2cc(NC(=O)CCCCCC(=O)Nc3ccccc3N)ccc2O[C@@H]1CN(C)Cc1ccncc1	19.5%
Cc1ccc(S(=O)(=O)Nc2ccc3c(c2)C(=O)N([C@H](C)CO)C[C@H](C)[C@H](CN(C)Cc2ccc(Cl)c(Cl)c2)O3)cc1	91% (active)
Cc1ccc(S(=O)(=O)Nc2ccc3c(c2)C(=O)N([C@@H](C)CO)C[C@@H](C)[C@H](CN(C)Cc2ccc(C(F)(F)F)cc2)O3)cc1	118% (active)
COc1ccc(S(=O)(=O)Nc2ccc3c(c2)C(=O)N([C@H](C)CO)C[C@H](C)[C@H](CN(C)Cc2ccc(C(F)(F)F)cc2)O3)cc1	51.7%
COC(=O)c1sc(SC)c(-c2ccn(S(=O)(=O)c3ccc(Cl)cc3)n2)c1C	-4.42%
C[C@@H]1CN([C@H](C)CO)C(=O)Cc2cc(NC(=O)NC3CCCCC3)ccc2O[C@H]1CN(C)Cc1ccc(Cl)c(Cl)c1	20.7%
C=C1C(=O)O[C@H]2C3=C(C)C[C@H](OC(C)=O)C[C@]3(C)CC[C@@H]12	122% (active)
C[C@@H]1CN([C@@H](C)CO)C(=O)c2cccc(NS(=O)(=O)c3ccccc3)c2O[C@@H]1CN(C)S(=O)(=O)c1ccc(F)cc1	65%
Cc1ccc(N(C(C)C(=O)Nc2ccc(F)c(Cl)c2)S(C)(=O)=O)cc1C (configuration not stated)	32.7%
O=C(O)CCCC(=O)Nc1ccc(F)cc1	13.9%
Cc1cc(=O)oc2cc(OC(C)C(=O)Nc3ccc(Cl)c(C(F)(F)F)c3)ccc12 (configuration not stated)	4.93%
C[C@H]1CN([C@@H](C)CO)C(=O)Cc2cc(NC(=O)Nc3cccc4ccccc34)ccc2O[C@H]1CN(C)CC1CC1	26.7%
C[C@H]1CN([C@@H](C)CO)C(=O)c2cccc(NC(=O)CCCCCC(=O)Nc3ccccc3N)c2O[C@H]1CN(C)C(=O)Nc1ccccc1	10.1%
COC(=O)c1ccc(NC(=O)CN(c2ccc(C)c(Cl)c2)S(C)(=O)=O)cc1	-3.13%
COc1ccc(S(=O)(=O)Nc2ccc3c(c2)CC(=O)N([C@H](C)CO)C[C@H](C)[C@H](CN(C)Cc2ccc(C(F)(F)F)cc2)O3)cc1	125% (active)
C[C@@H]1CN([C@H](C)CO)C(=O)c2cc(NC(=O)Cc3cn(C)c4ccccc34)ccc2O[C@H]1CN(C)S(C)(=O)=O	15.5%
COc1cc(C2c3c(cc(OC)c(O)c3OC)CC(CO[C@@H]3O[C@H](CO)[C@@H](O)[C@H](O)[C@H]3O)C2CO)cc(OC)c1O (some centres not stated)	-1.41%
O=C(NCc1cccnc1)c1cnn2c(C(F)F)cc(-c3ccccc3)nc12	11%
Cc1ccnc(N)c1	6.37%
CC(C)(C)c1ccc(-c2[nH]nc(NC(=O)c3ccccc3Cl)c2Br)cc1	123% (active)
C[C@H](CO)N1C[C@H](C)[C@@H](CN(C)Cc2ccc3c(c2)OCO3)Oc2c(NC(=O)C3CCOCC3)cccc2C1=O	20.1%

SMILES	inhibition
CC(C)NC(=O)N(C)C[C@@H]1Oc2ccc(NC(=O)C3CCCCC3)cc2CC(=O)N([C@H](C)CO)C[C@@H]1C	27.6%
COC(=O)c1ccc(C(=O)OC)c(NC(=O)COc2ccc(C)cc2)c1	13.3%
C/C=C(/C)C(=O)OC1Cc2c(ccc3ccc(=O)oc23)OC1(C)C (configuration not stated)	9.99%
C[C@H]1CN([C@@H](C)CO)C(=O)c2cc(NC(=O)Nc3ccc4c(c3)OCO4)ccc2O[C@@H]1CN(C)CC1CCCCC1	31.9%
COc1cc(NC(=O)COc2ccc(Cl)cc2C)c(OC)cc1Cl	-5.6%
C[C@H](CO)N1C[C@H](C)[C@H](CN(C)S(=O)(=O)c2cccs2)Oc2ccc(NS(=O)(=O)c3ccc(Cl)cc3)cc2CC1=O	12.4%
C[C@@H]1CN([C@H](C)CO)C(=O)c2cc(NC(=O)C3CC3)ccc2O[C@@H]1CN(C)C	-2.07%
COC(=O)c1ccccc1NC(=O)C(C)Oc1ccccc1F (configuration not stated)	8.1%
COc1ccc(CN(C)C[C@@H]2Oc3ccc(NC(=O)c4ccncc4)cc3CC(=O)N([C@H](C)CO)C[C@H]2C)cc1	13.5%
COC(=O)c1cc(OC)c(OC)cc1NC(=O)COc1ccccc1Cl	-12.9%
COc1ccc(S(=O)(=O)Nc2ccc3c(c2)C(=O)N([C@@H](C)CO)C[C@H](C)[C@H](CN(C)Cc2ccc(C(F)(F)F)cc2)O3)cc1	50.5%
CC(C)(C)c1ccc(OCC(=O)NCc2ccccn2)c(Br)c1	43.9%
O=[N+]([O-])c1cccc(NC(=S)Nc2nn(Cc3ccc(Cl)cc3Cl)cc2Cl)c1	111% (active)
CS(=O)(=O)N(CC(=O)Nc1ccc(F)c(F)c1)c1ccccc1F	-8.09%
Cc1noc(C)c1NC(=O)N(C)C[C@H]1Oc2ccc(NC(=O)Nc3ccc(C(F)(F)F)cc3)cc2CC(=O)N([C@@H](C)CO)C[C@@H]1C	8.18%
COc1ccc(OC)c(NC(=O)c2cnn(-c3ccccc3Cl)c2NC(=O)c2ccco2)c1	21.2%
Cc1nnc(SCC(=O)N2CCc3ccccc32)n1-c1ccccc1	10%
COc1ccc(S(=O)(=O)Nc2ccc3c(c2)CC(=O)N([C@@H](C)CO)C[C@@H](C)[C@@H](CN(C)Cc2ccc(C(=O)Nc4ccccc4N)cc2)O3)cc1	100% (active)
C[C@H]1CN([C@@H](C)CO)C(=O)c2cccc(NC(=O)Nc3ccc(C(F)(F)F)cc3)c2O[C@H]1CN(C)S(=O)(=O)c1ccccc1	54.4%
C[C@@H]1CN([C@H](C)CO)C(=O)Cc2cc(NS(C)(=O)=O)ccc2O[C@@H]1CN(C)C(=O)Nc1ccc2c(c1)OCO2	-3.88%
C[C@@H]1CN([C@H](C)CO)C(=O)Cc2cc(NC(=O)Nc3ccc(C(F)(F)F)cc3)ccc2O[C@H]1CN(C)Cc1ccc(-c2ccccc2)cc1	128% (active)
C[C@H](CO)N1C[C@H](C)[C@H](CN(C)Cc2ccccc2)Oc2ccc(NC(=O)Cc3ccccc3)cc2C1=O	7.66%
C[C@@H]1CN([C@H](C)CO)C(=O)Cc2cc(NC(=O)c3ccncc3)ccc2O[C@H]1CN(C)Cc1ccc(-c2ccccc2)cc1	111% (active)

SMILES	inhibition
C[C@@H]1CN([C@H](C)CO)C(=O)Cc2cc(NC(=O)CCN3CCOCC3)ccc2O[C@@H]1CN(C)S(C)(=O)=O	5.67%
O=C(Nc1ccccc1)C(=S)Nc1ccccc1	38.4%
C[C@@H]1CN([C@H](C)CO)C(=O)Cc2cc(NC(=O)Nc3ccc4c(c3)OCO4)ccc2O[C@@H]1CN(C)Cc1ccc(C(=O)Nc2ccccc2N)cc1	96.7% (active)
COc1ccc(-c2nnc(SCC(=O)O)n2-c2ccccc2)cc1OC	-16.5%
CC(C)NC(=O)Nc1ccc2c(c1)CC(=O)N([C@H](C)CO)C[C@H](C)[C@H](CN(C)Cc1ccc3c(c1)OCO3)O2	14.7%
CC(C)NC(=O)N(C)C[C@H]1Oc2c(NC(=O)C3CCCCC3)cccc2C(=O)N([C@@H](C)CO)C[C@H]1C	-7.34%
C[C@H](CO)N1C[C@H](C)[C@@H](CN(C)C(=O)Nc2ccccc2)Oc2ccc(N(C)C)cc2C1=O	14.4%
COc1ccc(NC(=O)N(C)C[C@@H]2Oc3c(NC(=O)NC4CCCCC4)cccc3C(=O)N([C@H](C)CO)C[C@H]2C)cc1	-1.16%
O=C(CSc1nnc(-c2cccs2)n1-c1ccccc1Cl)Nc1cccc(C(=O)O)c1	-8.58%
C[C@H](CO)N1C[C@H](C)[C@H](CN(C)C(=O)NC2CCCCC2)Oc2ccc(NC(=O)c3ccncc3)cc2CC1=O	-3.17%
C[C@@H]1CN([C@H](C)CO)C(=O)c2cccc(NC(=O)CCCCCC(=O)Nc3ccccc3N)c2O[C@@H]1CN(C)C(=O)Nc1ccccc1	7.63%
Cc1ccc(NC(=O)CSc2ncnc3sc(C)c(C)c23)cc1	11.3%
C[C@@H]1CN([C@@H](C)CO)C(=O)c2cccc(NC(=O)c3cnccn3)c2O[C@H]1CN(C)S(=O)(=O)c1cccs1	9.49%
C[C@@H]1CN([C@H](C)CO)C(=O)Cc2cc(NC(=O)Nc3cccc4ccccc34)ccc2O[C@@H]1CN(C)Cc1ccc(C(=O)O)cc1	20.5%
O=[N+]([O-])c1ccc(NCCNCc2cccnc2)cc1	-20%
CCN(CC)C(=O)c1ccc(O)c(OC)c1	-13.3%
Oc1ccc(CN2CCCC2)c2cccnc12	141% (active)
CC(C)NC(=O)Nc1cccc2c1O[C@H](CN(C)S(=O)(=O)c1ccccc1)[C@@H](C)CN([C@@H](C)CO)C2=O	6.74%
C[C@H]1CN([C@@H](C)CO)C(=O)c2cc(NC(=O)Cc3cn(C)c4ccccc34)ccc2O[C@@H]1CN(C)Cc1ccc(Cl)c(Cl)c1	87.6% (active)
CCC(Oc1cccc(NC(=O)c2ccccc2[N+](=O)[O-])c1)C(=O)c1ccccc1 (configuration not stated)	2.87%
Cc1noc(C)c1S(=O)(=O)Nc1ccc2c(c1)CC(=O)N([C@@H](C)CO)C[C@@H](C)[C@@H](CN(C)C(=O)Nc1ccc(C(F)(F)F)cc1)O2	14.7%
